Calls of active or inactive are those of the source.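 Rule for the calls: active = high combined rank on largest and smallest cell-count-weighted shift across three tests, rank score above 45, floors 50 and 25 (some results past the limit were not filed as active); inactive = the rest.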
Assay: activators of LNCaP cell differentiation, retest, confirmation, side scatter shift, flow cytometry (AID 1069);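 note: LNCaP human prostate cancer cells in low-serum medium with charcoal-stripped FBS; percent of cells with raised granularity gated so DMSO controls show 10%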
Conditions: 4 d, stronger effect = higher value

## Cc1ccc(Nc2cc(=O)n(C3CCCCC3)c(=O)[nH]2)cc1C
At 100 µM
  side scatter shift: 0% (inactive)
Side scatter shift, at 10 µM
  side scatter shift: 10.6%

## CCn1c(SCC(=O)Nc2ccccc2F)nc2c(c1=O)SC(C)C2 (centres undefined)
At 100 µM
  side scatter shift: 8% (inactive)
Side scatter shift, at 10 µM
  side scatter shift: 0.85%

## O=C(NCCCN1CCN(c2ccccc2F)CC1)C1CCN(S(=O)(=O)N2CCOCC2)CC1
At 100 µM
  side scatter shift: 19.9% (inactive)
Side scatter shift, at 10 µM
  side scatter shift: 7.2%

## c1ccc(N2CCN(c3nnc(Cc4cccnc4)c4ccccc34)CC2)nc1
At 100 µM
  side scatter shift: 17.5% (inactive)
Side scatter shift, at 10 µM
  side scatter shift: 8%

## COC(=O)c1cc2oc3ccccc3c2n1CC(=O)Nc1ccccc1OC
At 100 µM
  side scatter shift: 18.9% (inactive)
Side scatter shift, at 10 µM
  side scatter shift: 8.8%

## O=C(CCn1c(=O)[nH]c2ccccc2c1=O)NCCCN1CCN(c2cccc(Cl)c2)CC1
At 100 µM
  side scatter shift: 35.7% (inactive)
Side scatter shift, at 10 µM
  side scatter shift: 11.1%

## COc1ccc(Cc2nc(-c3ccc(-n4cccc4)cc3)no2)cc1OC
At 100 µM
  side scatter shift: 23.5% (inactive)
Side scatter shift, at 10 µM
  side scatter shift: 15.8%

## Cc1ccc(C)c(N2CCN(C(=O)CCNC(=O)Cn3ccc4ccccc4c3=O)CC2)c1
At 100 µM
  side scatter shift: 25% (inactive)
Side scatter shift, at 10 µM
  side scatter shift: 10%

## CCOC(=O)c1cc2c(=O)n3ccccc3nc2n(CCCOC)c1=NC(=O)c1cccnc1
At 100 µM
  side scatter shift: 9.9% (inactive)
Side scatter shift, at 10 µM
  side scatter shift: 5.75%

## O=C(Cn1ccc2ccccc2c1=O)NCCC(=O)N1CCN(c2cccc(C(F)(F)F)c2)CC1
At 100 µM
  side scatter shift: 5.2% (inactive)
Side scatter shift, at 10 µM
  side scatter shift: 2.4%

## N=c1c(C(=O)NC2CCCC2)cc2c(=O)n3ccccc3nc2n1C1CCCC1
At 100 µM
  side scatter shift: 16.7% (inactive)
Side scatter shift, at 10 µM
  side scatter shift: 7.85%

## CC1=C(n2nnc3ccccc32)C(c2ccccc2)C(C#N)=C(N)O1 (centres undefined)
At 100 µM
  side scatter shift: 26% (inactive)
Side scatter shift, at 10 µM
  side scatter shift: 6.4%

From PubChem BioAssay AID1069 (NMMLSC, 2008)
